Active and inactive are the calls of the source. Calls come from the whole dose curve.
What was measured:
Assay in all cases: Confirmatory Screen for Target Class Profiling of Small Molecule Inhibitors of Methyltransferases (AID 1745852); for activity change, negative = inhibition: % is set by controls: 0 for no effect and ±100 for the full control effect
[1] = target: Catechol O-methyltransferase (Homo sapiens) (UniProt P21964); conditions: MTase-Glo luminescence, SAH detection, recombinant enzyme; measured here: COMT max response; stronger effect = lower value
Catechol O-methyltransferase (Homo sapiens), sequence (P21964 whole entry, looked up): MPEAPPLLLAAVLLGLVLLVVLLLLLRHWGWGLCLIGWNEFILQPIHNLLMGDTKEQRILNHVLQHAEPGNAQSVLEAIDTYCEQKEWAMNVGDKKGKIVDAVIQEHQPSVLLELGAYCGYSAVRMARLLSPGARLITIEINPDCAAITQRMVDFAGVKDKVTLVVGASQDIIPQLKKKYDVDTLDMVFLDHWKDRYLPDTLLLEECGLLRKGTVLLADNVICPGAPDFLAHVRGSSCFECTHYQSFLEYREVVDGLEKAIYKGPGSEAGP

[2] = target: Guanidinoacetate N-methyltransferase (Homo sapiens) (UniProt Q14353); conditions: MTase-Glo luminescence, SAH detection, recombinant enzyme; activity change, negative = inhibition: at 57.3 µM (top of the series) unless noted; series mostly up to 57.3 µM
[3] = target: Nicotinamide N-methyltransferase (Homo sapiens) (UniProt P40261); conditions: MTase-Glo luminescence, SAH detection, recombinant enzyme; measured here: NNMT max response; stronger effect = lower value
Nicotinamide N-methyltransferase (Homo sapiens), sequence (P40261 whole entry, looked up): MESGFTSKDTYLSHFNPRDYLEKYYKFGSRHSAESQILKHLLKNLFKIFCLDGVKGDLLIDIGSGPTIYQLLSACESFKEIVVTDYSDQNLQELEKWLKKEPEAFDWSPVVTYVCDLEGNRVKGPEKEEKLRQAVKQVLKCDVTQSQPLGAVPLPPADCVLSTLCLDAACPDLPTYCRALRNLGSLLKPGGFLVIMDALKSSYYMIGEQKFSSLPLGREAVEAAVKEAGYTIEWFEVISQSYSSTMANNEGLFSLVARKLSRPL

[4] = target: Phenylethanolamine N-methyltransferase (Homo sapiens) (UniProt P11086); conditions: MTase-Glo luminescence, SAH detection, recombinant enzyme; measured here: PNMT max response; stronger effect = lower value
Phenylethanolamine N-methyltransferase (Homo sapiens), sequence (P11086 whole entry, looked up): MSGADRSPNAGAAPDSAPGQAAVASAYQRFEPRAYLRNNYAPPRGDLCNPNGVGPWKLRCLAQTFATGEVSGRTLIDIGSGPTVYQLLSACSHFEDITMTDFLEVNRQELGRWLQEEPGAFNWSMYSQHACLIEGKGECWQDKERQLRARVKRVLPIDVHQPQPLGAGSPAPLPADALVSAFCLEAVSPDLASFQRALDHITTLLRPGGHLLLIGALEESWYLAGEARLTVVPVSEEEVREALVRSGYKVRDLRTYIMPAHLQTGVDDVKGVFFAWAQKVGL
Potency is the fitted concentration of half-maximal effect.

SMILES | activity [1] [%] | activity change, negative = inhibition [2] | activity [3] [%] | activity [4] [%] | Potency [2]
CN(CCCNC(=O)CCc1nnc2n(Cc3ccccc3)c(=O)c3ccccc3n12)Cc1ccccc1 | 1.61 | 0% | -7.26 | -2.41 | –
Cc1ccc(C(=O)O)c2c1N[C@H](c1cccc(Cl)c1)C1CC=CC21 (stereo not given in full) | 2.41 | – | 3.29 | 2.81 | inactive
Cc1cnc(CCNC(=O)c2cccs2)n1C1CCC1 | 0.518 | 3.29% | 8.96 | 6.31 | –
Cc1cc(C)c(CNC(=O)c2cc(-c3cnn(C)c3C)cc3c2OCCN3C)c(=O)[nH]1 | -62.4 | – | -51.4 | -75.2 | 39.3 µM (active)
Cc1noc(C)c1-c1cc(-c2ccc(CN(C)C)cc2)cn2cncc12 | -2.27 | -8.74% [at 85.7 µM] | -10.7 | -3.78 | –
CC(NC(=O)c1ccc2c(=O)nc3c(-c4cccc(F)c4)n[nH]n3c2c1)c1ccc(F)cc1 (stereo not given) | -18.4 | – | -28.4 | -25.5 | 13.6 µM (active)
CCCCN1C(=O)c2cc(C(=O)Nc3cc(C)cc(C)c3)nn2CC1(C)C(=O)NC1CCCC1 (stereo not given) | -1.58 | 0% | 1.44 | -4.22 | –
COc1ccc(OC)c(CN2CCNc3cc(-c4ccnc(C)c4)ncc3C2)c1 | 6.21 | 6.12% [at 85.7 µM] | -5.07 | 4.8 | –
CC1CC(C)CN(S(=O)(=O)c2ccc3c(c2)oc(=O)n3CC(=O)Nc2ccc(F)cc2)C1 (stereo not given) | 4.26 | 0% | -4.58 | -42.5 | –
COc1ccccc1-c1[nH]nc2ncc(C(=O)N3CCN(Cc4ccccc4)CC3)nc12 | -51.3 | – | -37.2 | -61.8 | 35 µM (active)
CC(C)OCCCn1c(=O)c2ccccc2n2c(CCC(=O)N3CCN(c4cccc(Cl)c4)CC3)nnc12 | 0.543 | 0% | -39.1 | -4.41 | –
COc1cccc(Nc2ccnc(-c3nnc(C)n3C3CCCCC3)c2)c1 | 7.43 | 17.8% [at 85.7 µM] | -22.9 | 8.64 | –
CC(C)NC(=O)c1ccccc1OCC1CCCN(Cc2cn(C)c3ccccc23)C1 (stereo not given) | 8.45 | 14.4% | 4.67 | 10.4 | –
COc1ccc(-c2cc(-c3cnn(C)c3)cn3cncc23)cn1 | -23.7 | -6.32% [at 85.7 µM] | -36.8 | -7.46 | –
Cc1c(OCc2ccc(C(=O)O)o2)ccc2c(-c3ccccc3)cc(=O)oc12 | -33.2 | – | -34.7 | -33.9 | 24.1 µM (active)
Fc1cccc(-c2nnn3c2nc(NCCc2ccccc2)c2ccccc23)c1 | -4.7 | -1.64% | -12.6 | -9.28 | –
CCCS(=O)(=O)N1CCCC(Cn2c(C)nc3cccnc32)C1 (stereo not given) | 1.15 | 2.96% | 7.76 | 4.99 | –
COc1ccc(NC(=O)C(C)(C)Oc2nn(CC3CC3)c3ccc(CN4CCCC4)cc23)cc1 | 8.52 | 9.81% | 5.5 | 9.18 | –
O=C1COc2ccc(-c3cccc(O)c3)nc2CN1Cc1ccc(C(F)(F)F)cc1 | -39 | -7.53% [at 85.7 µM] | -22.9 | -51.9 | –
COC(=O)c1ccc(C)c2c1C1C=CCC1[C@@H](c1ccc(C(=O)O)cc1)N2 (stereo not given in full) | -11.4 | -1.6% | -8.29 | -3.22 | –

SMILES | activity [1] [%] | activity change, negative = inhibition [2] | activity [3] [%] | activity [4] [%] | Potency [2]
COc1ccc(-c2cc(C(=O)NCc3cccnc3)c3c(c2)N(C)CCO3)cc1OC | 3.17 | 8.84% [at 85.7 µM] | -0.0858 | -0.493 | –
O=C(OCc1ccccc1)N1CCOCC12CCN(Cc1c[nH]c3ccccc13)CC2 | 6.86 | 9.15% [at 85.7 µM] | 5.55 | 1.46 | –
CC1(C(=O)NC2CCCCC2)Cn2c(c(-n3cccc3)c3ccccc32)C(=O)N1Cc1ccccn1 (stereo not given) | 0 | 0% | -45.4 | 2.72 | –
Cc1ccc(C(=O)O)c2c1N[C@@H](c1ccc(Cl)cc1)[C@H]1CC=C[C@@H]21 | 2.12 | 0.676% | 0.978 | 2.78 | –
c1ccc(CN2CCNc3cnc(Nc4ccc(N5CCOCC5)cc4)cc3C2)cc1 | -14.6 | -9.27% [at 85.7 µM] | -15 | -10.3 | –
COCCn1ccc2c(C3=CCOCC3)nc(-c3cccc4[nH]ccc34)cc21 | -2.42 | -9.46% [at 85.7 µM] | -12.7 | -36.9 | –
CCCCCNC(=O)c1sc(=S)n2c1[nH]c(=O)c1ccc(C(=O)OC)cc12 | -39.2 | – | -59.4 | -27 | 30.4 µM (active)
CCOc1ccccc1CN1CCC(Cc2nc(-c3cccnc3)n[nH]2)C1 (stereo not given) | 2.59 | 0.265% | -34.4 | -0.0084 | –
COc1ccccc1CC(=O)N1CCCc2ncc(C(=O)Nc3cccc(Cl)c3)cc21 | 2.46 | 2.54% [at 85.7 µM] | 9.05 | 3.39 | –
CC1CCN(CCCNC(=O)CCc2nnc3n(Cc4ccccc4Cl)c(=O)c4ccccc4n23)CC1 | -11.4 | -3.45% | -14.4 | -7.41 | –
COc1ccc(-c2cc3nc4c(c(=O)n3[nH]2)CN(C(=O)CN(C)S(=O)(=O)c2cnc[nH]2)CC4)cc1 | -19.9 | – | -27.5 | -19.5 | 21.5 µM (active)
CCCn1c(C)cnc1CC1CCN(C(=O)NCc2ccc(OC)cc2)C1 (stereo not given) | -4.22 | 6.2% | -3.34 | -1.44 | –
COCCCNC(=O)c1cnc2n[nH]c(-c3ccccc3)c2n1 | -62.1 | – | -64.3 | -75.1 | 39.3 µM (active)
COc1cccc(NC(=O)Cn2c(=O)oc3cc(S(=O)(=O)N4CC(C)CC(C)C4)ccc32)c1 (stereo not given) | 3.17 | 0% | -1.21 | -70.5 | –
Cn1cc(-c2cc3c(ccn3Cc3ccncc3)c(N3CCOCC3)n2)cn1 | -2.2 | -2.92% [at 85.7 µM] | -4.04 | -7.43 | –
COc1ccc2c(c1)C(CN1CCN(c3ccc4oc(C(=O)O)cc4c3Cl)CC1)=CC(C)(C)CO2 | -4.38 | 0.273% | -9.6 | 3.5 | –
CN1CCCC2(C1)CN(C)c1ccc(C(=O)NCC3CCCCC3)cc12 (stereo not given) | 1.14 | -0.167% [at 85.7 µM] | -10.6 | -0.542 | –
O=C(CCCc1nnc2n3nc(-c4ccccc4)nc3c3ccccc3n12)N1CCC(N2CCCCC2)CC1 | -14.2 | -7.55% | -20.9 | -10.5 | –
Cn1ccc2c(C(=O)NCCc3cnc[nH]3)nc(-c3ccc(N4CCOCC4)cc3)cc21 | -6.99 | -0.183% [at 85.7 µM] | 2.75 | -6.64 | –
CC(C)c1nccn1CCCNC(=O)c1ccc(-c2cccc(F)c2)nc1 | 4.81 | 3.97% | 9.65 | -0.0651 | –

SMILES | activity [1] [%] | activity change, negative = inhibition [2] | activity [3] [%] | activity [4] [%] | Potency [2]
CCOc1cc(CNc2ccc(C(=O)O)cc2)ccc1OCc1ccccc1 | -41.3 | 0.912% | -22.2 | -2.65 | –
Cc1noc(C)c1[S+](=O)([O-])N1CCn2c(nn(-c3ccc(C(F)(F)F)cc3)c2=O)C1 | -1.02 | -1.81% | -3.73 | -10.3 | –
COc1ccc(-c2nnc3n(CCc4ccccc4)c(=O)c4ccccc4n23)c(OC)c1 | -4.93 | -5.05% | -9.89 | -5.15 | –
CN(CCc1nc2ccc(Cl)cc2[nH]1)c1cc(C2CC(O)C2)nc(N)n1 (stereo not given) | 4.84 | 2.73% | -2.79 | 3.63 | –
COc1ccc(OC)c(NC(=O)c2sc(=S)n3c2[nH]c(=O)c2ccc(Cl)cc23)c1 | -83.1 | – | -72.9 | -84.9 | 24.1 µM (active)
COC(=O)c1nc(NC(=O)Cn2nc3c(cc2=O)CCCC3)sc1C(C)C | -1.05 | 0.9% | -8.15 | 2.23 | –
CC1CCCCN1CCNC(=O)CCc1nnc2n(Cc3ccc(F)cc3)c(=O)c3ccccc3n12 (stereo not given) | 4.47 | 0% | -9.89 | 0.568 | –
CCCC1c2cccn2CCN1C(=O)Nc1ccc(C)cc1Cl (stereo not given) | 0.596 | – | -6.98 | -0.613 | inactive
COc1ccc(CC(=O)Nc2ccc3ncnc(N4CCCC4)c3c2)c(Cl)c1 | -2.51 | -0.581% | -30.7 | -8.25 | –
CCc1cccc(NC(=O)Cn2c(=O)oc3cc(S(=O)(=O)N4CC(C)CC(C)C4)ccc32)c1 (stereo not given) | 3.4 | 0% | -6.52 | -59.2 | –
O=C(Nc1ccc2ncnc(N3CCCCC3)c2c1)C1CCCCC1 | -75.6 | – | -81.1 | -86.5 | 19.2 µM (active)
O=C(CCc1nnc2n(Cc3ccc(F)cc3)c(=O)c3ccccc3n12)N1CCC(N2CCCCC2)CC1 | 3.84 | 0% | -4.81 | 0 | –
CCN(CC)CCNC(=O)CCc1nnc2n(Cc3ccc(Cl)cc3)c(=O)c3ccccc3n12 | 2.48 | 0% | -12.4 | 0 | –
Cc1ccc(CNC(=O)c2ccc3c(=O)[nH]c4c(C(=O)NC(C)C)sc(=S)n4c3c2)cc1 | -30.2 | -7.1% | -65.3 | -17.2 | –
CC1CC(C)CN(S(=O)(=O)c2ccc3c(c2)oc(=O)n3CC(=O)Nc2ccc(Cl)cc2)C1 (stereo not given) | -4.03 | -1.24% | -8.67 | -61.6 | –
O=C(O)c1ccc2c(c1)C1C=CCC1C(c1ccc(Cl)cc1)N2 (stereo not given) | -24.7 | – | -22.4 | -23.3 | 42.9 µM (active)
O=C(NCc1ccc(Cl)cc1)c1ccc2c(=O)nc3c(-c4ccccc4F)n[nH]n3c2c1 | -4.08 | -1.1% | -14.9 | -19.4 | –
COc1ccc(OC)c2c1cc1n2CC(C)(C(=O)NC2CCCCC2)N(Cc2ccccn2)C1=O (stereo not given) | -7.35 | -3.03% | -22.4 | -6.38 | –
O=C1c2ccccc2C(=O)c2c1cccc2S(=O)(=O)Nc1ccc(Cl)cc1 | 0.0726 | -0.67% | -1.28 | -37 | –
COc1ccc(OCc2cc(C(=O)NC(CO)C(C)C)no2)c2ccccc12 (stereo not given) | 3.87 | 1.38% | 5.13 | 0.331 | –

Source: PubChem BioAssay (NCATS)
